Measurements from PubChem BioAssay (Tox21).
Results filed as inconclusive are left out. Calls of active or inactive are those of the source. Unless noted, calls come from the whole dose curve; as a rule, active = well fitted curve in the direction sought with a large enough effect in the repeat runs; inconclusive = weak or mixed curves; inactive = no such curve, though single readings can be large; an effect the other way counts as inactive or inconclusive.

What was measured:
[1] = qHTS assay to test for compound auto fluorescence at 535 nm (green) in HEK293 cells (AID 720680)
[2] = qHTS assay to test for compound auto fluorescence at 460 nm (blue) in HEK293 cell free culture (AID 720681)
In short: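 Blue fluorescence (Ex 405/Em 460 nm, triamterene-equivalent) was read immediately after pin transfer of compound or DMSO into medium (DMEM, 10% FBS) without cells.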

[3] = qHTS assay to test for compound auto fluorescence at 535 nm (green) in HEK293 cell free culture (AID 720682)
In short: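 Cell-free medium (DMEM, 10% FBS) receives compound or DMSO by pintool. Plate read directly at Ex 485/Em 535 nm. Signal converted to fluorescein equivalency.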

[4] = qHTS assay to test for compound auto fluorescence at 590 nm (red) in HEK293 cell free culture (AID 720683)
In short: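 Red-channel autofluorescence of compounds in culture medium (DMEM, 10% FBS), no cells, measured at 540/590 nm. Rose Bengal sodium is the reference fluorophore for equivalence.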

[5] = qHTS assay to test for compound auto fluorescence at 590 nm (red) in HepG2 cell free culture (AID 720684)
In short: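 No cells present: MEM + 10% FBS only. Compound pinned in, red label read (540/590 nm). Activity = fluorescence equivalent to Rose Bengal sodium.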

[6] = qHTS assay to test for compound auto fluorescence at 460 nm (blue) in HepG2 cell free culture (AID 720685)
In short: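 Cell-free plates of MEM plus 10% FBS received 23 nL compound or DMSO vehicle; blue-channel (405/460 nm) intensity scored against triamterene as reference fluorophore.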

[7] = qHTS assay to test for compound auto fluorescence at 535 nm (green) in HepG2 cell free culture (AID 720686)
[8] = qHTS assay to test for compound auto fluorescence at 460 nm (blue) in HepG2 cells (AID 720687)
In short: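 Blue-channel autofluorescence (Ex/Em 405/460 nm, triamterene-equivalent) was measured after 1 hr compound exposure at 37 C, 5% CO2. Cells were HepG2, plated overnight at 37 C in MEM plus 10% FBS.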

[9] = target: Glucocorticoid receptor (Homo sapiens) (UniProt P04150); test: qHTS assay to identify small molecule agonists of the glucocorticoid receptor (GR) signaling pathway (AID 720691; active = well fitted activation curve with a large enough effect in the signal ratio in the repeat runs, not every such curve was filed as active; the % refers to the signal ratio)
Sequence of Glucocorticoid receptor (Homo sapiens) (P04150 whole entry, looked up): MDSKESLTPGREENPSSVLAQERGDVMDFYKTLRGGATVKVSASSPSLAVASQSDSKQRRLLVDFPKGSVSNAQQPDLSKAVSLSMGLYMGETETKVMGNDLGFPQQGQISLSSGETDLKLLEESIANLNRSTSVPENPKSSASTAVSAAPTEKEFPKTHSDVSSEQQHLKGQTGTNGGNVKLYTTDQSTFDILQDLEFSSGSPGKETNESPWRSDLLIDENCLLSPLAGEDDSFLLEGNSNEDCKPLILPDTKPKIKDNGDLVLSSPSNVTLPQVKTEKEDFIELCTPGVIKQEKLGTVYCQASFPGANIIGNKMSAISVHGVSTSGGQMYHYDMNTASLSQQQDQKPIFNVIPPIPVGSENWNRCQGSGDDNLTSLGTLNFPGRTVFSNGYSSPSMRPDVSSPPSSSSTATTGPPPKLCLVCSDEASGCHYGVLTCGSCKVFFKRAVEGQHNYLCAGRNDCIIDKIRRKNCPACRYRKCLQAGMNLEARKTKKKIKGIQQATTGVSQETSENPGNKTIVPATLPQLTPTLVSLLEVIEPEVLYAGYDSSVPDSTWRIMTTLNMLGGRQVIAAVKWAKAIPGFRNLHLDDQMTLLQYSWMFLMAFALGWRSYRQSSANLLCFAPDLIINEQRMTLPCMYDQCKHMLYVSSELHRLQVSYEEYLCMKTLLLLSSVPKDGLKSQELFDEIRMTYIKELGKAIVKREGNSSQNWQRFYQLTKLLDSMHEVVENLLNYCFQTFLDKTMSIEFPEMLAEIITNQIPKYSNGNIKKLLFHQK
In short: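 Measures GR pathway activation through a GRE-beta-lactamase reporter stably integrated in HeLa cells, with 18 h compound treatment at 37 C and fluorescence detection using a FRET substrate.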

[10] = qHTS assay to identify small molecule antagonists of the glucocorticoid receptor (GR) signaling pathway - cell viability counter screen (AID 720693); note: nearly all actives have a fitted effect of over 55% in size
[11] = qHTS assay for identifying genotoxic compounds that show differential cytotoxicity against isogenic chicken DT40 cell lines with known DNA damage response pathways - wild type cell line (AID 743012); note: nearly all actives have a fitted effect of over 60% in size
In short: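 Endpoint: CellTiter-Glo luminescence, 30 min RT. Cells: wild type DT40, 300/well. Exposure: compounds in DMSO, 40 h, 37 C/5% CO2, after ~0.5 h pre-incubation.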

[12] = qHTS assay for identifying genotoxic compounds that show differential cytotoxicity against isogenic chicken DT40 cell lines with known DNA damage response pathways - Rev3 mutant cell line (AID 743014); note: nearly all actives have a fitted effect of over 55% in size
[13] = qHTS assay for identifying genotoxic compounds that show differential cytotoxicity against isogenic chicken DT40 cell lines with known DNA damage response pathways - Rad54/Ku70 mutant cell line (AID 743015); note: nearly all actives have a fitted effect of over 60% in size
[14] = qHTS assay to identify small molecule antagonists of the androgen receptor (AR) signaling pathway - cell viability counter screen (AID 743033; note: nearly all actives have a fitted effect of over 45% in size)
[15] = target: Glucocorticoid receptor (Homo sapiens) (UniProt P04150); test: qHTS assay to identify small molecule antagonists of the glucocorticoid receptor (GR) signaling pathway (AID 720692; active = well fitted inhibition curve with a large enough effect in the signal ratio in the repeat runs, not every such curve was filed as active; the % refers to the signal ratio)
In short: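 Tox21 10K library screened in concentration-response for blockade of dexamethasone (5 nM final)-induced GRE-bla reporter activity in HeLa cells; 18 h treatment, fluorescence read.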

[16] = qHTS assay to identify small molecule antagonists of the androgen receptor (AR) signaling pathway using the MDA cell line - cell viability counter screen (AID 743041; note: nearly all actives have a fitted effect of over 45% in size)
In short: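 Using the breast carcinoma line MDA-kb2 AR-luc, test chemicals were co-incubated with R1881 for 16 h; CellTiter-Fluor reagent, added at 15.5 h, provided a fluorescence measure of live cells.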

[17] = target: Androgen receptor (Homo sapiens) (UniProt P10275); test: qHTS assay to identify small molecule antagonists of the androgen receptor (AR) signaling pathway (AID 743035; active = well fitted inhibition curve with a large enough effect in the signal ratio in the repeat runs, not every such curve was filed as active; the % refers to the signal ratio)
Sequence of Androgen receptor (Homo sapiens) (P10275 whole entry, looked up): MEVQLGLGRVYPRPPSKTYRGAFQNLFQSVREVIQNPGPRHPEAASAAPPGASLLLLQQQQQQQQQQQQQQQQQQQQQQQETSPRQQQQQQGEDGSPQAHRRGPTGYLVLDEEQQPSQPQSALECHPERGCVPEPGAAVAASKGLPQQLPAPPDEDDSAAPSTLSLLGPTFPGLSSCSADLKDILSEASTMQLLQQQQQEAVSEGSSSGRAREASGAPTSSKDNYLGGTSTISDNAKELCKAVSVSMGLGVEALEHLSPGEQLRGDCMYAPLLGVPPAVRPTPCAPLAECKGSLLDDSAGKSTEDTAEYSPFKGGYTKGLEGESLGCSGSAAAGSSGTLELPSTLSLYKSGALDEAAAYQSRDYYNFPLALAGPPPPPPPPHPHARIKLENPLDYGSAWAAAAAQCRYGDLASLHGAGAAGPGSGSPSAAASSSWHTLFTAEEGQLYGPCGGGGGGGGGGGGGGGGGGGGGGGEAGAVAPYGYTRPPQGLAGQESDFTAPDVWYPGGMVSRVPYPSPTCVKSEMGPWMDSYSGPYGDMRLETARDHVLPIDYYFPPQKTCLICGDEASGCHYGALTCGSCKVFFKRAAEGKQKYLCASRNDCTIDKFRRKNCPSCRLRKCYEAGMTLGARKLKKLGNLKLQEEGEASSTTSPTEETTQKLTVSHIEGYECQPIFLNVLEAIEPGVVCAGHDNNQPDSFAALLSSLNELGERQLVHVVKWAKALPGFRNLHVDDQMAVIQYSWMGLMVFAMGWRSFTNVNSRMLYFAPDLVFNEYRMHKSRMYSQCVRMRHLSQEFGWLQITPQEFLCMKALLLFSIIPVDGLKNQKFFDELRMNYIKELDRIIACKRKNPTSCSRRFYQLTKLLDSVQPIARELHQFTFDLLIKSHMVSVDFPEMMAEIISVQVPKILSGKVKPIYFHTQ
In short: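 R1881 agonist challenge of a HEK293 UAS-beta-lactamase AR reporter line in the presence of compound (16 h, 37C); signal taken as FRET fluorescence after 2 h with LiveBLAzer B/G substrate at room temperature.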

[18] = target: Androgen receptor (Homo sapiens) (UniProt P10275); test: qHTS assay to identify small molecule agonists of the androgen receptor (AR) signaling pathway (AID 743036; active = well fitted activation curve with a large enough effect in the signal ratio in the repeat runs, with a control signal flat, not every such curve was filed as active; the % refers to the signal ratio)
In short: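 AR-bla HEK293 cells, 2,000/well; 4 h preincubation 37C/5% CO2; compound (DMSO) 16 h at 37C; LiveBLAzer B/G FRET substrate 2 h RT; fluorescence intensity read-out.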

[19] = target: Androgen receptor (Homo sapiens) (UniProt P10275); test: qHTS assay to identify small molecule agonists of the androgen receptor (AR) signaling pathway using the MDA cell line (AID 743040; note: nearly all actives have a fitted effect of over 20% in size)
In short: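 Stable MMTV-luciferase reporter in MDA-kb2 cells; note the promoter carries GR as well as AR response elements. 16 h compound treatment, 37C, 0% CO2; ONE-Glo luminescence endpoint.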

[20] = target: Androgen receptor (Homo sapiens) (UniProt P10275); test: qHTS assay to identify small molecule antagonists of the androgen receptor (AR) signaling pathway using the MDA cell line (AID 743042; note: nearly all actives have a fitted effect of over 55% in size)
In short: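 Antagonist mode: compounds plus R1881 agonist added to MDA-kb2 AR-luc cells, incubated 16 h at 37C. Luciferase reporter luminescence quantified, with multiplexed CellTiter-Fluor readout for cell viability.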
% is set by controls: 0 for no effect and ±100 for the full control effect.

OC[C@@H](O)[C@@H](O)CO
inactive: Potency [1] | Potency [2] | Potency [3] | Potency [4] | Potency [5] | Potency [6] | Potency [7] | Potency [8] | Potency [9] | Potency [10] | Potency [11] | Potency [12] | Potency [13] | Potency [14]

CC(N=C(NC#N)Nc1ccncc1)C(C)(C)C (configuration not stated)
inactive: Potency [1] | Potency [2] | Potency [3] | Potency [4] | Potency [5] | Potency [6] | Potency [7] | Potency [8] | Potency [9] | Potency [15] | Potency [10] | Potency [12] | Potency [14] | Potency [16]

Cc1cc(C(C)(C)C)cc(C)c1CC1=NCCN1
inactive: fluorescence, % of fluorescein [1] 0.178% [at 18.6 µM] | fluorescence, % of fluorescent control [2] 0.0078% [at 18.6 µM] | activity change [3] 0.0172% [at 18.6 µM, stronger effect = higher value] | fluorescence, % of fluorescent control [4] 0.0411% [at 18.6 µM] | fluorescence, % of Rose Bengal [5] -0.207% [at 18.6 µM] | fluorescence, % of fluorescent control [6] 0.411% [at 18.6 µM] | fluorescence, % of fluorescein control [7] -0.0122% [at 18.6 µM] | fluorescence, % of fluorescent control [8] 0.013% [at 18.6 µM] | Potency [9] | Potency [15] | Potency [10] | Potency [11]

O=c1c(O)c(-c2ccc(O)cc2O)oc2cc(O)cc(O)c12
inactive: Potency [1] | Potency [2] | Potency [3] | Potency [4] | Potency [5] | Potency [6] | Potency [7] | Potency [8] | Potency [9] | Potency [15] | Potency [10] | Potency [14] | Potency [16]

Cc1ccc(C)cc1
inactive: Potency [1] | Potency [2] | Potency [3] | Potency [4] | Potency [5] | Potency [6] | Potency [7] | Potency [8] | Potency [9] | Potency [15] | Potency [10] | Potency [14] | Potency [17] | Potency [18] | outcome [19] | Potency [16] | Potency [20]

COc1cccc(OC)c1C(=O)O
inactive: Potency [1] | Potency [2] | Potency [3] | Potency [4] | Potency [5] | Potency [6] | Potency [7] | Potency [8] | Potency [9] | Potency [15] | Potency [10] | Potency [12] | Potency [13] | Potency [14] | Potency [16]

C=C(C)c1cccc(C(=C)C)c1
inactive: Potency [1] | Potency [2] | Potency [3] | Potency [4] | Potency [5] | Potency [6] | Potency [7] | Potency [8] | Potency [9] | Potency [15] | Potency [10] | Potency [13] | Potency [14]

CC(=O)CC(=O)Nc1ccc(S(=O)(=O)O)cc1
inactive: Potency [1] | Potency [2] | Potency [3] | Potency [4] | Potency [5] | Potency [6] | Potency [7] | Potency [8] | Potency [9] | Potency [10] | Potency [11] | Potency [12] | Potency [13] | Potency [14]
